PfHsp90 yeast 2: growth inhibition of yeast expressing Plasmodium Hsp90 | S. cerevisiae expressing PfHsp90, BacTiter-Glo ATP, 48 h; yeast lacking PDR1 and PDR3 efflux regulators | inhibition, % at 9.4 µM | actives 0.32% (n = 310,000);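 active means every replicate shows inhibition above about 80%, whatever the replicate mean, limit read from the data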
tim10-1 inh: inhibits growth of tim10-1 mutant yeast; S. cerevisiae tim10-1 ts strain growth, BacTiter-Glo, 24 h; actives 2.2% (n = 330,000); inhibition, % at 20 µM;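 active means inhibition of at least 40%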;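 further: mutant grown at 25 °C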
NALP1 inh: inhibitors of NALP1 inflammasome in yeast | inhibition, % at 10 µM | actives 0.61% (n = 280,000) | S. cerevisiae NALP1/ASC/caspase-1 growth, X-gal OD620, 72 h; in the data active means inhibition mostly above about 24%, no sharp cut-off; inactive means mostly below about 32%
tim23-1 inh: tim23-1 yeast growth inhibition | AID 463212 | inhibition, % at 20 µM | S. cerevisiae tim23-1 growth, BacTiter-Glo luminescence, 24 h | actives 1.3% (n = 330,000);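 active means growth inhibition of the mutant yeast at or above 50%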;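 further: temperature-sensitive mutant grown at 25 °C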
NLRP3 yeast inh: inhibitors of NALP3 inflammasome in yeast; Yeast reconstituted NLRP3/ASC/caspase-1, beta-gal luminescence, 24 h; inhibition, % at 10 µM; actives 0.39% (n = 330,000);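 active means inhibition of 50% or more; inactive means inhibition below 50%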
TIM10 inh: inhibits growth of TIM10 yeast strain | AID 463195 | S. cerevisiae TIM10 strain growth, BacTiter-Glo luminescence, 24 h | actives 1.4% (n = 330,000) | inhibition, % at 10 µM;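 active means inhibition of 40% or more at the single tested concentration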;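 further: wild-type TIM10 isogenic control strain grown at permissive 25 °C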
TIM10 conf: TIM10 yeast growth inhibition, confirmed | S. cerevisiae tim10 strain growth, BacTiter-Glo luminescence, 24 h | inhibition, % at 10 µM | shares compounds with TIM10 inh | actives 63% (n = 4,600);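 active means inhibition of yeast growth at or above a set limit in either of two replicates at 10 µM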; further: this counterscreen used the strain with wild-type TIM10
Large screens that a line does not name were inactive (follow-up assays come after a bar, where shown). Rows were chosen to be rich in hits. Some 4.2% of all compounds tested hit in one or more screens of this group.

COc1ccc(NC(NC(=O)c2ccc(OC)cc2)C(Cl)(Cl)Cl)cc1 (stereo not given)	TIM10 inh 41.7 | TIM10 conf 26.5
CC(C)(CC(=O)c1ccccc1)CC(=O)c1ccccc1	none (no result: tim10-1 inh, NALP1 inh, tim23-1 inh, NLRP3 yeast inh, TIM10 inh)
Cc1ccc(C)c(N=Nc2ccc(O)c3ncccc23)c1	none
Fc1ccccc1OCCn1c(=S)[nH]c2ccccc21	none
O=[N+]([O-])c1cc(Br)c(OCc2nnc(-c3ccccc3)o2)c(Br)c1	none
CC(C)(C)c1ccc(-c2nc(N)nc(N)n2)cc1	none (no result: PfHsp90 yeast 2, NALP1 inh)
C=CCN=c1scc(-c2ccccc2)n1/N=C/c1ccccn1	TIM10 inh 48.3 | TIM10 conf 43.1
COc1ccc2nc3sc(C(=O)NCCN4CCc5ccccc5C4)cc3cc2c1	TIM10 inh 75.5 | TIM10 conf 80.0
Cc1cccc(CNC(=O)C2CCC(=O)N(Cc3ccccc3F)C2)n1 (stereo not given)	none
CCCCc1ccc(-n2c(Cc3cccs3)n[nH]c2=S)cc1	TIM10 inh 52 | TIM10 conf 36
O=C(OCc1nc2ccccc2s1)c1ccc(Br)o1	none
COc1ccc(CN2CCC(n3nccc3NC(=O)CCc3ccccc3)CC2)c(C)c1C	none
Cc1ccc(CNC(=O)CCc2nnc(Cc3ccc(-c4ccccc4)cc3)o2)o1	none
O=[N+]([O-])C(=C1Nc2ccccc2N1)/C(Cl)=C(/Cl)Br	TIM10 inh 57.1 | TIM10 conf 41.0
O=C(Nc1ccc(C(F)(F)F)cc1)c1cc(S(=O)(=O)NCC2COc3ccccc3O2)ccc1F (stereo not given)	TIM10 inh 42.3 | TIM10 conf 44.5
COc1ccc(N2CCN(CCCNC(=O)Cn3c(=O)c4cccn4c4ccccc43)CC2)cc1	TIM10 inh 46 | TIM10 conf inactive
CC(c1ccccc1)n1c(N2CCN(C)CC2)nc2c1c(=O)[nH]c(=O)n2C (stereo not given)	none
O=c1[nH]c(-c2ccccn2)cc2ccccc12	none
Cc1ccc(-c2csc(N(CC3CCCO3)C(=O)c3ccco3)n2)cc1 (stereo not given)	TIM10 inh 43 | TIM10 conf 42
CCOc1ccc(/C(O)=C2/C(=O)C(=O)N(CC3CCCO3)C2c2cccs2)cc1 (stereo not given)	none
COc1cccc2cc(C(=O)Oc3ccccc3)c(=O)oc12	none
COc1ccc(S(=O)(=O)N2CCN(C(=O)c3ccc(NC(C)=O)cc3)CC2)cc1	none (no result: NALP1 inh)
O=C(Nc1cccc(C(F)(F)F)c1)N1CCN(C(=O)Nc2cccc(C(F)(F)F)c2)CC1	none
NS(=O)(=O)c1cccc(NC(=O)CSc2nc3ccccc3c(=O)n2CC2CCCO2)c1 (stereo not given)	none (no result: NALP1 inh)
Cc1nc2ccc(NC(=O)c3ccc([N+](=O)[O-])cc3[N+](=O)[O-])cc2s1	TIM10 inh 42 | TIM10 conf inactive
O=C(COC(=O)Cc1ccc(Cl)cc1Cl)Nc1ccccc1OC(F)F	none
Cc1ccc(C(=O)Nc2nnc(-c3ccc(C(C)(C)C)cc3)s2)cc1	none
CC(C)N(CCCNC(=O)Cn1c(=O)c2cccn2c2ccc(F)cc21)Cc1ccccc1	none
CCCNC(=O)COc1ccc(-c2nn(C)c(=O)c3ccccc23)cc1	none
COc1ccccc1N1CCN(C(=O)c2cc(-c3ccc(C)cc3)on2)CC1	TIM10 inh 40 | TIM10 conf 36
COc1cc(OC)cc(-c2nc3ccccc3c(=O)n2OC(=O)c2ccccc2C)c1	TIM10 inh 48.3 | TIM10 conf inactive
Nc1nc(Nc2ccccc2)nc(NCc2ccco2)c1[N+](=O)[O-]	none
O=C(CN1C(=O)C(=O)N(C2CCCC2)C1=O)NCCc1ccc(Cl)cc1Cl	none (no result: NALP1 inh)
Cc1cccc(NC(=O)c2ccc([N+](=O)[O-])o2)n1	TIM10 inh 60 (no result: PfHsp90 yeast 2) | TIM10 conf inactive
COC(=O)c1ccc(CNC(=O)C23CC4CC(CC(C4)C2)C3)cc1	none
COc1cccc(C(=O)NC(=S)Nc2ccccc2N2CCCCC2)c1	TIM10 inh 40.8 | TIM10 conf inactive
COc1cc(C2C(C#N)=C(N)Oc3cc4c(cc32)OCO4)cc(OC)c1OC (stereo not given)	none
CCCC(=O)N1CCN(c2ccc(NC(=O)c3cccs3)cc2Cl)CC1	TIM10 inh 46.3 | TIM10 conf inactive
O=C(CCNC(=O)c1ccco1)Nc1ccc(F)c(Cl)c1	none
COc1ccc(C(=O)N/N=C/c2ccc(OC)c(COc3ccc(F)cc3)c2)cc1	none
CCc1cccc(CC)c1NC(=S)NCc1ccc2c(c1)OCO2	TIM10 inh 41 | TIM10 conf inactive
O=C(N/N=C/c1cccc(OC(=O)c2ccco2)c1)c1ccc(F)cc1	TIM10 inh 41 | TIM10 conf 32
Cc1ccc(NC(=O)c2cccs2)cc1[N+](=O)[O-]	TIM10 inh 45 | TIM10 conf inactive
CC(=O)Nc1ccc(-c2nnn(CC(=O)c3ccccc3)n2)cc1Cl	TIM10 inh 47 | TIM10 conf 36
CC(C)CCNC(=O)c1sc2ccc(S(=O)(=O)N3CCCCC3)cc2c1N	TIM10 inh 41 | TIM10 conf 38
Cc1c(Cl)cccc1NC(=S)NCc1ccccc1	TIM10 inh 46 (no result: NALP1 inh) | TIM10 conf inactive
CCOC(=O)Oc1ccc2c(=O)c(Oc3cc(C)cc(C)c3)coc2c1	TIM10 inh 43.8 | TIM10 conf inactive
O=c1[nH]c2ccc(Cl)cc2c(-c2ccccc2)c1SC(=S)N1CCCCC1	TIM10 inh 40.4 | TIM10 conf inactive
O=C(O)c1cn(C2CC2)c2cc(N3CCN(S(=O)(=O)c4ccc5c(c4)OCCO5)CC3)c(F)cc2c1=O	none
COc1cccc(C2CC(c3ccccc3Cl)Nc3ncnn32)c1 (stereo not given)	none (no result: tim10-1 inh, NALP1 inh, tim23-1 inh, NLRP3 yeast inh, TIM10 inh)
Cc1ccc(Cn2cnc3ccccc32)cc1C	TIM10 inh 40.0 | TIM10 conf inactive
CCN(CC)C(=S)SC1CCCCN(C(=O)c2ccccc2)C1=O (stereo not given)	none | TIM10 conf inactive
COc1cc(OC)cc(C(=O)NCc2nc(-c3ccccc3)no2)c1	TIM10 inh 91 | TIM10 conf inactive
CC1C(=O)C(C)(C)C(=O)OC1c1ccccc1 (stereo not given)	none
c1ccc(OCCN2CCN(C(c3ccccc3)c3ccccc3)CC2)cc1	TIM10 inh 42 | TIM10 conf 47
COc1cccc2cc(/C(=N/O)c3ccccc3)oc12	TIM10 inh 55 | TIM10 conf 42
c1ccc(Cn2c(-c3ccco3)nc3nc4ccccc4nc32)cc1	TIM10 inh 42.7 | TIM10 conf inactive

Screens deposited in PubChem BioAssay by several laboratories.
